Data published in PubChem BioAssay AID488922 (Johns Hopkins Ion Channel Center, 2010).
Screen size: about 310,000 compounds; about 3,800 (1.2%) were called active.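 The calls were made as follows: active = ratio B-score over 3 SD below the library mean, with starting fluorescence within 5 SD of its mean; inactive = the rest, inconclusive results apart.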 Only a selection was taken, and actives are over-represented in it overall.

Target: Potassium channel subfamily K member 9 (Homo sapiens) (UniProt Q9NPC2)
Assay: blockers of human TASK-3 (KCNK9) channel – HEK293 cells, thallium flux, primary screen (AID 488922);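 as to B-score: negative B-score means less thallium flux so channel inhibition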
Conditions: HEK293 KCNK9, FluxOR thallium flux fluorescence, at 10 µM; hits give low values

Chain of Potassium channel subfamily K member 9 (Homo sapiens) (Q9NPC2 whole entry, looked up): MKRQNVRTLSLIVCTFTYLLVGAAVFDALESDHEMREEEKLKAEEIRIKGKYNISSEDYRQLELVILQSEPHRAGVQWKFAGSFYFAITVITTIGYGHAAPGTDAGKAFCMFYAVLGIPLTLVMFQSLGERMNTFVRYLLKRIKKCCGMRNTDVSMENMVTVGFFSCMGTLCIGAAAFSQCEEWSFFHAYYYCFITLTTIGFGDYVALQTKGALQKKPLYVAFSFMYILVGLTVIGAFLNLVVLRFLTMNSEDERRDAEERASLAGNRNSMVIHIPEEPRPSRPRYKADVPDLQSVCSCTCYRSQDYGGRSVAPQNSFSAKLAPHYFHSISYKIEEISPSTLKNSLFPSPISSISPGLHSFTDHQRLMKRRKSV

Structure (SMILES)	B-score
CCOc1ccc2[nH]c(=O)c(CN(Cc3nnnn3CCc3ccccc3)CC3CCCO3)cc2c1 (centres undefined)	-9.63 (active)
CC(=O)N(C1=C(Cl)C(=O)c2ccccc2C1=O)c1ccc(C(=O)O)cc1	-6.74 (active)
O=C(COc1ccc(NC(=O)c2ccccc2[N+](=O)[O-])cc1)c1ccc(F)cc1	inactive
Cc1cc2ccccn2c1C(=O)c1cccc(S(=O)(=O)N2CCOCC2)c1	inactive
CC(C)C[C@@H](CO)N1CCN(Cc2ccc(O)cc2)CCC1=O	inactive
Cc1onc(-c2ccccc2Cl)c1C(=O)OCc1nnc(-c2ccccc2)o1	inactive
COc1ccc(OC)c(-c2csc(-c3cccs3)n2)c1	-11.7 (active)
CCC(C)(C)n1nnnc1C(c1ccc(OC)c(OC)c1)N1CCN(C(=O)c2ccco2)CC1 (centres undefined)	inactive
CN(C)c1ccc(NC(=O)c2ccncc2)c2ccccc12	inactive
O=C(CSC1CC(=O)N(CCc2ccccc2)C1=O)Nc1ccc(Cl)cc1 (centres undefined)	inactive
COc1cccc(-c2cnc(OC(C)(C)C)nc2OC(C)(C)C)c1	-8.72 (active)
Cc1ccccc1N1CCN(CC(=O)NCc2ccc(Cl)cc2)CC1	inactive
c1coc(CNc2ncnc3ccccc23)c1	inactive
COc1ccccc1NC(=O)CSc1nc2sc(C)c(C)c2c(=O)n1Cc1ccco1	-9.54 (active)
O=C(Cc1ccccc1)n1nc(-c2ccccc2)nc1NCc1ccco1	-9.15 (active)
Cc1ccc(CN(C(=O)c2sc3ccccc3c2Cl)C2CCS(=O)(=O)C2)cc1 (centres undefined)	-7.41 (active)
COc1ccc(CN(C)C(=O)CC(c2ccccc2)c2ccccc2)cc1	inactive
COc1ccc(/C(N)=N/OC(=O)Cc2ccccc2)cc1	inactive
O=C(CN1CCCCCC1)NCCN1C(=O)S/C(=C\c2ccccc2Cl)C1=O	inactive
O=C(CN1C(=O)/C(=C/c2ccccc2F)Sc2ccccc21)NCc1cccnc1	inactive
CC(C)CN(C(=O)COC(=O)c1ccc2ccccc2c1)c1c(N)n(Cc2ccccc2)c(=O)[nH]c1=O	inactive
COc1ccc(N2CCN(C3CCCCC3NS(=O)(=O)c3ccccc3)CC2)cc1 (centres undefined)	inactive
CSCC[C@H](NC(=O)CCCn1nnc2ccccc2c1=O)C(=O)O	inactive
Cc1ccc(NS(=O)(=O)c2ccc(-c3ccc(=O)[nH]n3)o2)c(C)c1	inactive
CCC1(C)Cc2c(sc3nc(SC)[nH]c(=O)c23)CO1 (centres undefined)	inactive
NC(N)=Nc1nc(-c2ccccc2)c2cc(Cl)ccc2n1	-6.86 (active)

Structure (SMILES)	B-score
CCOC(=O)c1ccc(NC(=O)Cc2cccs2)cc1	inactive
O=C(c1ccccc1)C(Cn1cncn1)C(Sc1ccccc1)c1ccccc1 (centres undefined)	inactive
CCCc1nc(SCC(=O)Nc2ccc(S(=O)(=O)N(C)C)cc2)c2ccccc2n1	inactive
CNC(=S)N/N=C/c1cn(Cc2ccc(C)cc2)c2ccccc12	inactive
O=C(NCCN1CCOCC1)c1ccc2c(c1)N(Cc1ccc(Cl)cc1)CCS2	inactive
Cc1ccc(S(=O)(=O)N2CCN(CC(=O)N/N=C/c3ccc(Br)s3)CC2)cc1	inactive
Cc1cc(C)cc(OCC(=O)O/N=C(\N)Cc2ccc([N+](=O)[O-])cc2)c1	inactive
Cc1ccc(-c2csc(NCCc3nc4cc(Cl)c(Cl)cc4n3CCOCCO)n2)cc1	-9.6 (active)
O=C(Nc1ccc(Br)cc1)c1cccc(NC(=O)C2C3CC4OC(=O)C2C4C3)c1 (centres undefined)	inactive
O=C(NCc1ccco1)c1ccc([N+](=O)[O-])cc1Cl	inactive
O=C(CN(c1ccccc1)S(=O)(=O)c1ccc(Cl)cc1)Nc1ccccc1C(=O)N1CCCC1	inactive
CCOC(=O)C1=C(C)Nc2sc(C(=O)c3ccc(Br)cc3)c(N)c2C1c1ccc(C(=O)OC)cc1 (centres undefined)	-9.37 (active)
CCn1c(SCC(=O)Nc2cc(C)c(Cl)cc2OC)nnc1-c1ccco1	inactive
CCCCC(=O)Nc1c2c(nn1-c1ccc([N+](=O)[O-])cc1)CS(=O)(=O)C2	inactive
COCCN(Cc1nc(-c2ccc(C(F)(F)F)cc2)no1)C(C)C	inactive
CC(Sc1nnnn1C)C(=O)NC(=O)NC1CCCCC1 (centres undefined)	inactive
COc1cc2c(C(=O)N(C)c3cc(Cl)ccc3OC)cn(C)c(=O)c2cc1OC	inactive
c1ccc(C2=Nc3cccc4cccc(c34)N2)cc1	inactive
COn1c(-c2ccc(Cl)cc2Cl)nc2ncccc21	inactive
COc1cccc(C(O)c2nc3ccccc3n2C)c1 (centres undefined)	inactive
O=C(NC1CCC(O)CC1)c1ccccc1OCc1ccc(F)cc1 (centres undefined)	inactive
Cc1cccc(NC(=O)c2sc3nc4c(c(-c5ccco5)c3c2N)CCC4)c1	-10.4 (active)
O=S(=O)(NC1CCCCC1N1CCCCC1)c1ccc(Cl)cc1 (centres undefined)	inactive
CC1CCC(NC(=O)CNC(=O)c2ccc3ccccc3c2)CC1 (centres undefined)	inactive
CCc1ccccc1NC1c2ccccc2C(=O)N1c1cccnc1 (centres undefined)	inactive
Cc1cccc(NC(=O)CN2CCCN(S(=O)(=O)c3ccc(Br)s3)CC2)c1	-14.6 (active)

Structure (SMILES)	B-score
C=CCn1c(SCc2ccc(C(=O)NCCO)cc2)nc2ccccc2c1=O	inactive
CCOc1ncccc1C(=O)OCC(=O)NC1CC1	inactive
Cc1csc(/N=C/N(C)C)c1C#N	inactive
Cc1cc(C)c(C)c(S(=O)(=O)Nc2ccc(O)cc2)c1C	inactive
N/C(=N\S(=O)(=O)c1ccc(Cl)cc1)N1CCOCC1	inactive
Cc1ccc2nc(COc3ccc(N(C)S(=O)(=O)c4ccccc4)cc3)cc(=O)n2c1	inactive
O=C1c2ccccc2S(=O)(=O)N1CC(O)Cn1c2ccccc2c2ccccc21 (centres undefined)	-10.9 (active)
O=C(CCl)N(Cc1cccc([N+](=O)[O-])c1)c1cccc(Cl)c1	inactive
O=C(COC(=O)c1cccs1)NCc1cccs1	inactive
O=C(Nc1ccc(O)cc1)c1ccc(NC(=O)c2ccco2)cc1	inactive
Cc1nn(CC(=O)NCc2ccccn2)c(C)c1[N+](=O)[O-]	inactive
Cn1nc(-c2ccc(Cl)cc2)c2cc(C(=O)NCc3ccco3)sc21	inactive
O=C(CSc1ncnc2scc(-c3ccccc3)c12)NCc1ccc2c(c1)OCO2	-6.9 (active)
c1ccc(C2CNCc3c2ccc2ccccc32)cc1 (centres undefined)	inactive
Cc1cc(=O)[nH]c(N/N=C/c2ccc3c(c2)OCCO3)n1	inactive
Cc1noc(C)c1C(=O)OCC(=O)N1CCN(S(=O)(=O)c2ccc3ccccc3c2)CC1	inactive
COc1ccc(NCCc2ccccn2)cc1	inactive
COC(=O)c1noc(C)c1-c1ccnn1C(=O)c1ccc(Cl)cc1	inactive
CCCCCCCCC(=O)NCCOc1ccccc1	inactive
CCC(c1nnnn1Cc1ccco1)N(CCc1ccccc1)Cc1cc2ccc(OC)cc2[nH]c1=O (centres undefined)	inactive
c1ccc(-c2nc(NCc3ccco3)c3ccccc3n2)cc1	-6.58 (active)
CNC(=S)N1N=C(c2ccccc2)CC1c1ccc(Br)cc1 (centres undefined)	inactive
CCOC(=O)CSc1nc2c(sc(=S)n2CCc2ccccc2)c(=O)n1Cc1ccco1	-8.91 (active)
CC(C)(C)c1ccc(CN2C(=O)c3ccccc3S2(=O)=O)cc1	inactive
CCOC(=O)Cc1cc(=O)[nH]c(=O)[nH]1	-8.45 (active)
Cc1ccc(S(=O)(=O)N(CCCN(C)C)Cc2ccc3c(c2)OCO3)cc1	inactive

Structure (SMILES)	B-score
O=C1c2ccccc2C2=Nc3ccccc3SC(c3ccccc3F)C12 (centres undefined)	-9.81 (active)
Cc1csc(=Nc2ccccc2)n1CCO	inactive
COc1cc(C(=O)OC2CCOC2=O)c([N+](=O)[O-])cc1OC (centres undefined)	inactive
O=C(COC(=O)c1ccccc1NC(=O)c1ccco1)Nc1ccc2c(c1)OC(F)(F)O2	-8.01 (active)
C=C1CCN([C@H](C(=O)NCc2cc(OC)c(OC)c(OC)c2)C(C)C)S(=O)(=O)c2ccccc21	inactive
COc1cccc(N2CC(NC(=O)c3ccc4ccccc4c3)CC2=O)c1 (centres undefined)	inactive
O=C(OCCOCn1cc(Br)c(=O)[nH]c1=O)c1ccccc1	inactive
COc1ccccc1C(=O)NCCn1cc(SCC(=O)NCc2ccco2)c2ccccc21	inactive
CCOC(=O)Cn1c(-c2cccnc2Cl)nc2ccccc21	inactive
COc1cc(Cl)c(C)cc1NC(=O)CSc1nnc(-c2cccnc2)n1Cc1ccco1	inactive
CCCc1nc2c(c(=O)c3ccccc3n2C)c(=O)n1-c1cc(C)cc(C)c1	inactive
O=C(COC(=O)c1ccccc1SCC(=O)NC1CCCCC1)NC1CCCCC1	inactive
CC(C)OCCCNC(=O)c1ccc(C2SCC(=O)N2Cc2ccco2)cc1 (centres undefined)	inactive
COc1ccc(CCn2nnnc2C(c2ccccc2)N2CCN(C)CC2)cc1OC (centres undefined)	inactive
O=C(Nc1nonc1-c1ccc(Cl)cc1)c1ccco1	inactive
COc1cccc(CNC(=O)Cn2c(=O)oc3cc(S(=O)(=O)N4CCCCC4)ccc32)c1	inactive
CC(C)c1c(C(=O)N/N=C/c2ccccc2C(=O)O)nnn1-c1nonc1N	inactive
O=C(Nc1ccc2c(c1)OCCO2)C(c1ccc(F)cc1)N1CCCCC1 (centres undefined)	inactive
CC(C)CNC(=O)C(=O)NCC(c1ccc2c(c1)OCO2)N1CCOCC1 (centres undefined)	inactive
O=c1[nH]c(CSc2ncc(-c3ccc(F)cc3)n2Cc2ccco2)nc2ccccc12	inactive
OCC[C@H]1C[C@H](O)[C@@H](O)[C@]2(CCCCO2)O1	inactive
Cc1ccc2nc(SCC(=O)N3CCN(c4ccccc4)CC3)nc(=O)n2c1	inactive
COc1ccc(NC(=O)C(=O)NCC(=O)Nc2cccc(C(F)(F)F)c2)cc1	inactive
O=C(NNc1ccccc1Cl)C(O)(c1cccc(C(F)(F)F)c1)c1cccc(C(F)(F)F)c1	-8.19 (active)
Cc1cc(C)c2cc(CN(Cc3nnnn3Cc3ccc(F)cc3)C3CCCC3)c(=O)[nH]c2c1	inactive
NC(=O)c1sc2nc3c(c(-c4ccccc4)c2c1N)CCC3	inactive
